# Source: PubChem BioAssay
# An excerpt weighted towards active compounds, which were near 10% of everything screened.
# SW480 rerep: DNA re-replication induction in SW480 cells | AID 624297 | actives 1.8% (n = 340,000) | SW480 DNA re-replication, Hoechst DNA content imaging, 48 h | Potency, µM (top dose mostly 46.1 µM), usual class: activators; further: nearly all actives have a fitted effect of over 55% in size
#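 Cells (250 per well) received 23 nL compound or DMSO by pin tool and were kept 48 hr at 37 C, 5% CO2. Nuclei were then stained with Hoechst for 40 min and scanned for DNA content.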
# ELG1 DNA repair: ELG1-dependent DNA repair inhibition; HEK293T ELG1-luciferase reporter, luminescence, 16 h; DNA damage induced by 5-fluorouridine; Potency, µM (titrated, usually from 46.1 µM), most hits filed as inhibitors; actives 2.3% (n = 330,000); AID 504467; further: nearly all actives have a fitted effect of over 55% in size
#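 Quantitative HTS, concentration-response format. 2,000 cells/well co-treated with 5-fluorouridine and compound, 16 hr in 5% CO2 at 37 °C; ONE-Glo luminescence read after 30 min.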
# Gal4-VP16 FLuc: counter-screen for ROR gamma inhibitors: Gal4-VP16 reporter; Drosophila S2 Gal4-VP16 UAS-luciferase, luminescence, 20 h; Potency, µM (highest dose often 53.6 µM), usual class: inhibitors; actives 3.5% (n = 310,000); AID 2546;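 further: Gal4-VP16 expression switched on by copper sulfate through the metallothionein promoter; nearly all actives have a fitted effect of over 50% in size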
# RORg inh: blocks mouse ROR gamma transcriptional activity. P51450. Drosophila S2 Gal4-RORgamma UAS-luciferase reporter, 20 h. Potency, µM (top dose mostly 53.6 µM), actives largely listed as inhibitors. actives 5.4% (n = 310,000). AID 2551; further: nearly all actives have a fitted effect of over 60% in size
# Target sequence (P51450 whole entry, looked up, the tested form may be a part): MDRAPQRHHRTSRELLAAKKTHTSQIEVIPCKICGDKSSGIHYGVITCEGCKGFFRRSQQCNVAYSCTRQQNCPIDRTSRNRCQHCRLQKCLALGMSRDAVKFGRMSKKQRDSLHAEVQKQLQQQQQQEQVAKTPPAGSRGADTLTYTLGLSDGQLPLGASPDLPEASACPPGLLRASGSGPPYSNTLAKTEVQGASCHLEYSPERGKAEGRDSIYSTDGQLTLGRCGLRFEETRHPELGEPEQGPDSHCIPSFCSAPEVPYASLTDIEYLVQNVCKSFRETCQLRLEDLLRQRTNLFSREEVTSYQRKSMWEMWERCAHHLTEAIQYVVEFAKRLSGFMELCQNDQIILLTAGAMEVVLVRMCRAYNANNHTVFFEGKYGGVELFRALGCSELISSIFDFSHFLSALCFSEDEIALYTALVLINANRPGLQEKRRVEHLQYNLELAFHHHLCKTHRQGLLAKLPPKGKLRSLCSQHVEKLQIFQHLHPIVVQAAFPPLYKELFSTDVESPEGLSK
#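 Drosophila S2 cells stably expressing Gal4-DBD/mouse RORγ fusion under metallothionein promoter plus UAS-luciferase; compound 1 h, then 700 uM CuSO4 induction for 20 h at ambient temperature; inhibition read as reduced luminescence.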
# MCF10A rerep: DNA re-replication induction in MCF 10a cells | actives 2.9% (n = 350,000) | MCF 10A DNA re-replication, Hoechst nuclear intensity, 48 h | Potency, µM (top dose mostly 46.1 µM), most hits filed as activators; further: nearly all actives have a fitted effect of over 50% in size
# Hits are given with their value; i = inactive; ? = inconclusive; nt = no result given; [ ] = remark or other dose. The call rests on the fitted dose curve; in most records, active means well fitted curve in the direction sought with a large enough effect; inconclusive means small, poorly fitted or top-dose-only effect, or another doubt; inactive means no such curve, though single readings can be large; an effect the other way counts as inactive or inconclusive.
SMILES,SW480 rerep,ELG1 DNA repair,Gal4-VP16 FLuc,RORg inh,MCF10A rerep
COc1ccccc1C1C2=C(N=C3SCC(=O)N31)c1ccccc1CC2 (centres undefined),i,i,i,11µM,i
CCOC(=O)N1CCN(Cc2ccc(O)c3ncccc23)CC1,5.8µM,i,5µM,2.5µM,21µM
CC(C)CC1NC(=O)N(CC(=O)NC2CCCCC2)C1=O (centres undefined),i,i,nt,nt,i
Cn1cc([C@@H]2C[C@H]3CN(Cc4cccc(Cl)c4)C(=O)[C@]34CCCN24)c(-c2ccccc2)n1,i,?,4µM,?,?
CC(=O)c1cccc(CN2CCC(CO)(CCOc3ccccc3)CC2)c1,i,i,i,i,?
CCOC(=O)CNC(=O)C1(NC(=O)CNC(=O)OCc2ccccc2)CCCC1,i,nt,nt,nt,i
Fc1ccc2nc(Nc3nc4c(F)cccc4s3)sc2c1,nt,?,5.62µM,2µM,?
COc1ccc(C(C(=O)NC2CCCCC2)N(C(=O)CCl)c2cccc(Cl)c2)cc1 (centres undefined),?,?,?,i[10 µM],21µM
COc1cc(OC)cc(C(=O)Nc2ccc(C(=O)Nc3ccccc3OC)cc2)c1,?,16µM,nt,nt,?
Cc1ccc(S(=O)(=O)/N=C(\N)Nc2nc(C)c3cc(C)c(C)cc3n2)cc1,i,i,i,i,i
COc1cccc(OC)c1CN1CCCC(C(=O)c2ccccc2SC)C1 (centres undefined),i,i,i,?,i
COC(=O)c1cccc(C(=O)N2CCCC(Nc3ccc(C)c(C)c3)C2)c1 (centres undefined),i,i,i,i,i
N#C/C(=C\c1ccc(-c2ccc([N+](=O)[O-])cc2)o1)C(=O)Nc1nc(-c2cccs2)cs1,i,i,i,i,i
CCn1nc(C)cc1C(=O)N1CCCC(N2CCN(c3cccc(Cl)c3)CC2)C1 (centres undefined),nt,i,i,i,nt
Cc1ccccc1CNC(=O)CCn1nc(C)c2c(C)n(-c3ccccc3)nc2c1=O,?,i,i,i,?
CCc1ccc2[nH]c(=O)c(CN(CC3CCCO3)C(=S)NCc3ccco3)cc2c1 (centres undefined),i,18.3µM,?,?,?
COc1cccc(C(=O)Nc2sc3c(c2C#N)CCN(C(C)=O)C3)c1,4.6µM,i,i,i,4.6µM
CC(C)Cn1c(SCC(=O)N2CCN(C(=O)c3ccco3)CC2)nc2ccccc2c1=O,i,i,i,i,0.651µM
O=C(CNC(=O)c1ccc(Br)o1)NCc1ccc(Cl)cc1,?,i,i,i,26µM
CN1CCC(=NNC(=O)COc2ccc(Cl)cc2)CC1,i,i,i,i,i
CCOC(=O)/C(=C/c1c(C)n(C)c2ccc([N+](=O)[O-])cc12)C(C)=O,?,13µM,?,13µM,15µM
CC(C)C(=O)Nc1ncc(C(F)(F)F)cc1Cl,i,i,i,i,i
Cc1ccc(OCCN2CCN(C(=O)CCC(=O)Nc3nnc(C(C)C)s3)CC2)cc1,i,i,13µM,i,i
Cc1ccc(C(=O)N(Cc2ccccc2)C(C)(C)C)cc1C,i,i,i,?,23µM
Cc1c(Cl)cccc1N=Cc1ccc([N+](=O)[O-])s1,?,?,20µM,?,?
SMILES,SW480 rerep,ELG1 DNA repair,Gal4-VP16 FLuc,RORg inh,MCF10A rerep
CC(C)CC(NC(N)=O)C(=O)OCC(=O)N(Cc1ccccc1)Cc1ccccc1 (centres undefined),i,i,i,i,i
Cc1cc(Cl)ccc1OC(C)C(=O)NN=C1CCCCCC1 (centres undefined),?,?,i,i,i
COc1cc2[nH]c(=S)nc(NCc3ccc(Cl)cc3)c2cc1OC,i,i,7.1µM,5µM,i
O=[N+]([O-])c1cc(Oc2cccnc2)cc([N+](=O)[O-])c1,i,i,?,i,i
COc1cc(CN2CCN(C(=O)c3ccc(-c4ccccc4)cc3)CC2)cc(OC)c1OC,i,?,i,i,i
CC(=O)c1ccc(N2CCN(C(=O)CCCc3nc4ccccc4s3)CC2)cc1,i,?,?,?,18µM
COc1cc(-c2nnc(SCc3ccccc3Cl)o2)cc(OC)c1OC,i,?,nt,i[0.365 µM],21µM
Cc1ccc2c(c1)/C(=N/OS(=O)(=O)c1ccccc1)CCS2,i,nt,nt,nt,i[0.0737 µM]
CCC1CCCCN1C(=O)c1ccc([N+](=O)[O-])o1 (centres undefined),i,i,i,i,18µM
CCCOc1ccc(/C=N/Nc2ccccc2[N+](=O)[O-])c(O)c1,i,?,?,7.1µM,i
CN1/C(=C/c2cccc[n+]2CCO)Sc2ccccc21,i,i,i,i,i
CN(C)CCCN(C(=O)CCSc1ccccc1)c1nc2cc3c(cc2s1)OCO3,i,i,i,?,?
COC(=O)[C@@]1(Cc2ccc(OC)cc2)[C@H]2c3cc(C(=O)N(C)C)n(C)c3C[C@H]2CN1C(=O)c1ccccc1,nt,nt,i,i,nt
CNS(=O)(=O)c1cccc(C(=O)OCc2cc(=O)oc3c(C)c(O)ccc23)c1,i,23µM,i,?,?
CC(C)c1ccc(O)c(NC(=S)NC(=O)c2ccc3c(c2)OCO3)c1,i,?,1.41µM,0.562µM,?
CC(C)c1ccc(NC(=O)Nc2cnccn2)cc1,?,?,i,?,4.1µM
Cc1ccc(N=c2c([N+](=O)[O-])nn(-c3ccccc3)n2O)c(C)c1,?,?,?,i,10µM
COc1cc(S(=O)(=O)N2CC(=O)Nc3ccccc32)ccc1NC(C)=O,i,i,i,i,i
COc1ccc(CC(=O)Nc2cccc(SC)c2)cc1OC,i,5.2µM,i,i,i
COc1cccc(-n2c(SCC(=O)Nc3sc4c(c3C(N)=O)CCC4)nc3ccccc3c2=O)c1,i,6.5µM,i,i,i
CC/C=C\C/C=C\C/C=C\C/C=C\C=C\C(O)CCCC(=O)O (centres undefined),nt,nt,i,i,nt
Cc1c(NS(=O)(=O)c2cc(C(=O)N(C)Cc3ccccc3)ccc2Cl)c(=O)n(-c2ccccc2)n1C,i,i,nt,nt,i
COc1ccc(CC(NC(C)=O)C(=O)NC2CCN(c3nc(C)cc(C)c3C#N)CC2)cc1OC (centres undefined),i,?,i,i,0.581µM
COc1cc2cnc(Cl)nc2cc1OC,i,i,i,i,i
CCCCC1CN2C(CCC(C)C2c2ccc(Br)cc2)C(=O)O1 (centres undefined),nt,nt,i[10 µM],i[10 µM],nt
CCCCC(=O)Nc1cccc(NC(=O)c2cccnc2Cl)c1,i,i,i,i,i
Cc1ccc(/C=C/C(=O)NC2CCCCCCC2)o1,23µM,?,13µM,i,?
Cc1noc(C)c1C(=O)Nc1cccc(S(=O)(=O)N2CCOCC2)c1,i,i,nt,nt,i
